# Data taken from PubChem BioAssay AID1508601 (ICCB-Longwood Screening Facility, Harvard Medical School, 2020).
# In all, about 5,700 compounds went through this assay and about 85 (1%) were called active. Cut-off read from the data, not from the text of the source: active = p53-positive nuclei above about 36% (passing the limit was not always enough); inactive = the rest. For the sample, actives were picked, then their nearest neighbours and some compounds at random.
# How the values were obtained:
# [1] = nuclear p53 accumulation, HPV+ cells – imaging, p53-positive nuclei imaging, 24 h, 48 h (AID 1508601); conditions: 24/48 h
# [2] = target: Cellular tumor antigen p53 (Homo sapiens) (UniProt P04637); experiment: as above; conditions: 24/48 h, stronger effect = higher value
# [3] = measured here: cell number at 24 h, concentration not given here
# [4] = measured here: cell number at 48 h, concentration not given here
# [5] = measured here: p53 positive nuclei at 24 h, concentration not given here
# [6] = measured here: cell number at 24 h, Library stock concentration: 80 uM
# [7] = measured here: cell number at 24 h, Library stock concentration: 400 uM
# [8] = measured here: cell number at 24 h, Library stock concentration: 2 mM
# [9] = measured here: cell number at 24 h, Library stock concentration: 10 mM
# [10] = measured here: cell number at 48 h, Library stock concentration: 80 uM
# [11] = measured here: cell number at 48 h, Library stock concentration: 400 uM
# [12] = measured here: cell number at 48 h, Library stock concentration: 2 mM
# [13] = measured here: cell number at 48 h, Library stock concentration: 10 mM
# [14] = Library stock concentration: 80 uM
# [15] = Library stock concentration: 400 uM
# [16] = Library stock concentration: 2 mM
# [17] = Library stock concentration: 10 mM
# [18] = measured here: p53 positive nuclei at 24 h, Library stock concentration: 80 uM
# [19] = measured here: p53 positive nuclei at 24 h, Library stock concentration: 400 uM
# [20] = measured here: p53 positive nuclei at 24 h, Library stock concentration: 2 mM
# [21] = measured here: p53 positive nuclei at 24 h, Library stock concentration: 10 mM
# [22] = measured here: cell number at 24 h, Library stock concentration: 3.33 mM
# [23] = measured here: cell number at 48 h, Library stock concentration: 3.33 mM
# [24] = Library stock concentration: 3.33 mM
# [25] = measured here: p53 positive nuclei at 24 h, Library stock concentration: 3.33 mM
# Chain of Cellular tumor antigen p53 (Homo sapiens) (P04637 whole entry, looked up): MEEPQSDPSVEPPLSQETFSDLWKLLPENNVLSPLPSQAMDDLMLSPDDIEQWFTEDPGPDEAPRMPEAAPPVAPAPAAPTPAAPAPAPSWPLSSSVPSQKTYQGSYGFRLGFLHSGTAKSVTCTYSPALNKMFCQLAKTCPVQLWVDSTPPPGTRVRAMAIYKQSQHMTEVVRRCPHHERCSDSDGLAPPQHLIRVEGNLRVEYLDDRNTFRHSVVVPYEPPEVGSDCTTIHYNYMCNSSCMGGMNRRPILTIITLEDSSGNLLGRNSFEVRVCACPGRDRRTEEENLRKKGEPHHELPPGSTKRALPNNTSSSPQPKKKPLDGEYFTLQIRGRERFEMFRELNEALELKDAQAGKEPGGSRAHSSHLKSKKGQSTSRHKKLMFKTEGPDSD
compound,measurement,setting,value
CCCCCCCCNC(=O)Cc1c(C)n(C(=O)c2ccc(Cl)cc2)c2ccc(OC)cc12,"nuclei count, normalised",[1]; [3],104%
same,"nuclei count, normalised",[1]; [4],112%
same,"p53-positive nuclei, normalised",[2]; concentration not given here,0.0988% (inactive)
same,"p53-positive nuclei, normalised",[2]; [5],-0.0319%
O=C1CCCc2occ(C(=O)N3CCc4[nH]nc(C5CCC5)c4C3)c21,"nuclei count, normalised",[1]; [3],110%
same,"nuclei count, normalised",[1]; [4],114%
same,"p53-positive nuclei, normalised",[2]; concentration not given here,-0.00738% (inactive)
same,"p53-positive nuclei, normalised",[2]; [5],-0.086%
OCCCCCNc1nccc(-c2cnn(-c3ccc(F)cc3)c2)n1,"nuclei count, normalised",[1]; [3],103%
same,"nuclei count, normalised",[1]; [4],103%
same,"p53-positive nuclei, normalised",[2]; concentration not given here,-0.0141% (inactive)
same,"p53-positive nuclei, normalised",[2]; [5],0.508%
OCCCCCNc1nccc(-c2cnn(-c3ccccc3F)c2)n1,"nuclei count, normalised",[1]; [3],112%
same,"nuclei count, normalised",[1]; [4],73.8%
same,"p53-positive nuclei, normalised",[2]; concentration not given here,0.562% (inactive)
same,"p53-positive nuclei, normalised",[2]; [5],-0.0884%
OCCCNc1cc(-c2ccnc(Nc3cccc(Cl)c3)n2)ccn1,"nuclei count, normalised",[1]; [6],46%
same,"nuclei count, normalised",[1]; [7],37.5%
same,"nuclei count, normalised",[1]; [8],37%
same,"nuclei count, normalised",[1]; [9],36.9%
same,"nuclei count, normalised",[1]; [10],28.8%
same,"nuclei count, normalised",[1]; [11],20.8%
same,"nuclei count, normalised",[1]; [12],22.2%
same,"nuclei count, normalised",[1]; [13],23.8%
same,"p53-positive nuclei, normalised",[2]; [14],75.9% (active)
same,"p53-positive nuclei, normalised",[2]; [15],41.8% (inactive)
same,"p53-positive nuclei, normalised",[2]; [16],16.5% (inactive)
same,"p53-positive nuclei, normalised",[2]; [17],8.11% (inactive)
same,"p53-positive nuclei, normalised",[2]; [18],23.9%
same,"p53-positive nuclei, normalised",[2]; [19],2.63%
same,"p53-positive nuclei, normalised",[2]; [20],2.24%
same,"p53-positive nuclei, normalised",[2]; [21],1.34%
NC(=Nc1ccc(F)cc1)NO,"nuclei count, normalised",[1]; [3],101%
same,"nuclei count, normalised",[1]; [4],95.3%
same,"p53-positive nuclei, normalised",[2]; concentration not given here,0.0683% (inactive)
same,"p53-positive nuclei, normalised",[2]; [5],-0.0286%
O=C(C=Cn1cnc(-c2cc(C(F)(F)F)cc(C(F)(F)F)c2)n1)N1CC(F)(F)C1,"nuclei count, normalised",[1]; [22],66.2%
same,"nuclei count, normalised",[1]; [23],53%
same,"p53-positive nuclei, normalised",[2]; [24],0.0748% (inactive)
same,"p53-positive nuclei, normalised",[2]; [25],-0.238%
O=C(O)CCC/C=C\C[C@H]1C(=O)C[C@@H](O)[C@@H]1/C=C/[C@@H](O)CCc1ccccc1,"nuclei count, normalised",[1]; [3],102%
same,"nuclei count, normalised",[1]; [4],107%
same,"p53-positive nuclei, normalised",[2]; concentration not given here,0.0806% (inactive)
same,"p53-positive nuclei, normalised",[2]; [5],0.0378%
Cc1nn(C)cc1-c1ccnc(N2CCCC(c3nc4c(C)cccc4[nH]3)C2)n1 (stereo not drawn),"nuclei count, normalised",[1]; [3],103%
same,"nuclei count, normalised",[1]; [4],106%
same,"p53-positive nuclei, normalised",[2]; concentration not given here,-0.267% (inactive)
same,"p53-positive nuclei, normalised",[2]; [5],-0.151%
CC1(C)S[C@@H]2C(NC(=O)C(C(=O)O)c3ccccc3)C(=O)N2C1C(=O)O (stereo partly drawn),"nuclei count, normalised",[1]; [22],119%
same,"nuclei count, normalised",[1]; [23],111%
same,"p53-positive nuclei, normalised",[2]; [24],-0.208% (inactive)
same,"p53-positive nuclei, normalised",[2]; [25],-0.327%
CC(C)c1nn(-c2c(Cl)cccc2Cl)c2nc(Cc3ccc(OCCO)cc3)[nH]c(=O)c12,"nuclei count, normalised",[1]; [6],64.8%
same,"nuclei count, normalised",[1]; [7],36%
same,"nuclei count, normalised",[1]; [8],26.2%
same,"nuclei count, normalised",[1]; [9],26.4%
same,"nuclei count, normalised",[1]; [10],50.6%
same,"nuclei count, normalised",[1]; [11],25.1%
same,"nuclei count, normalised",[1]; [12],17.9%
same,"nuclei count, normalised",[1]; [13],18.4%
same,"p53-positive nuclei, normalised",[2]; [14],27.9% (inactive)
same,"p53-positive nuclei, normalised",[2]; [15],67% (active)
same,"p53-positive nuclei, normalised",[2]; [16],32.9% (inactive)
same,"p53-positive nuclei, normalised",[2]; [17],34.7% (inactive)
same,"p53-positive nuclei, normalised",[2]; [18],18.6%
same,"p53-positive nuclei, normalised",[2]; [19],19.1%
same,"p53-positive nuclei, normalised",[2]; [20],6.59%
same,"p53-positive nuclei, normalised",[2]; [21],4.85%
COc1cc(OC)c2c(=O)[nH]c(-c3cc(C)c(OCCO)c(C)c3)nc2c1,"nuclei count, normalised","[1]; measured here: cell number at 24 h, Library stock concentration: 46 uM",114%
same,"nuclei count, normalised","[1]; measured here: cell number at 24 h, Library stock concentration: 278 uM",107%
same,"nuclei count, normalised","[1]; measured here: cell number at 24 h, Library stock concentration: 1.67 mM",118%
same,"nuclei count, normalised",[1]; [22],108%
same,"nuclei count, normalised",[1]; [9],109%
same,"nuclei count, normalised","[1]; measured here: cell number at 48 h, Library stock concentration: 46 uM",111%
same,"nuclei count, normalised","[1]; measured here: cell number at 48 h, Library stock concentration: 278 uM",108%
same,"nuclei count, normalised","[1]; measured here: cell number at 48 h, Library stock concentration: 1.67 mM",107%
same,"nuclei count, normalised",[1]; [23],103%
same,"nuclei count, normalised",[1]; [13],108%
same,"p53-positive nuclei, normalised",[2]; Library stock concentration: 46 uM,0.0206% (inactive)
same,"p53-positive nuclei, normalised",[2]; Library stock concentration: 278 uM,0.323% (inactive)
same,"p53-positive nuclei, normalised",[2]; Library stock concentration: 1.67 mM,0.07% (inactive)
same,"p53-positive nuclei, normalised",[2]; [24],0.152% (inactive)
same,"p53-positive nuclei, normalised",[2]; [17],-0.223% (inactive)
same,"p53-positive nuclei, normalised","[2]; measured here: p53 positive nuclei at 24 h, Library stock concentration: 46 uM",-0.102%
same,"p53-positive nuclei, normalised","[2]; measured here: p53 positive nuclei at 24 h, Library stock concentration: 278 uM",0.166%
same,"p53-positive nuclei, normalised","[2]; measured here: p53 positive nuclei at 24 h, Library stock concentration: 1.67 mM",-0.00477%
same,"p53-positive nuclei, normalised",[2]; [25],0.0179%
same,"p53-positive nuclei, normalised",[2]; [21],-0.153%
